An excerpt weighted towards active compounds, which were near 18% of everything screened.
DT40 TDP1 no CPT: qHTS for Inhibitors of human tyrosyl-DNA phosphodiesterase 1 (TDP1): qHTS in cells in absence of CPT | DT40 Tdp1-/- hTDP1 cells, no CPT, ATP luminescence, 48 h | Potency, µM (doses to about 46.2 µM), inactives show at the highest dose activity change, negative = growth inhibition, actives largely listed as inhibitors | hit rate 15% among 420,000 | AID 686978, 2013; further: potency means the concentration at half of the fitted maximal effect; on the % scale 0 is the no-effect control and ±100 the full control effect; nearly all actives have a fitted effect of over 55% in size
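Luminescent ATP content (CellTiter-Glo) served as the growth readout. Knockout chicken DT40 cells expressing human TDP1 were exposed to compounds without camptothecin for a minimum 48 hr at 37 °C.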
TGFb inhibitor: inhibitors of TGF-b signaling; hit rate 1.2% among 410,000; HepG2 CAGA-GFP TGF-b/SMAD3 reporter, GFP fluorescence, 18 h; TGF-beta stimulated, 500 pg/mL final; Potency, µM (titrated, usually from 46.1 µM), without a hit: at the highest dose activity, negative = inhibition, most hits filed as inhibitors; further: potency means the concentration at half of the fitted maximal effect; on the % scale 0 is the no-effect control and ±100 the full control effect; nearly all actives have a fitted effect of over 65% in size
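TGF-beta reporter screen: HEPG2 CAGA-GFP, 1% FBS, 500 pg/mL TGF-beta final, 18 h; per-cell GFP summed per well; curves fitted and categorized by class.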
HepG2 viability: HepG2 cytotoxicity, counter-screen for TGF-b inhibitors; HepG2 CAGA-GFP viability, ATP luminescence, 18 h; Potency, µM (top dose mostly 46.1 µM), for inactives: at the highest dose activity change, negative = cytotoxicity, hits mostly cytotoxic; hit rate 0.76% among 410,000; further: potency means the concentration at half of the fitted maximal effect
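HepG2 CAGA-GFP cells (1000/well, DMEM with 1% FBS) received compound, then TGF-beta at 500 pg/mL final, and were incubated 18 hours at 37 degrees C. Viability was read by CellTiter-Glo luminescence. Media-only wells were set as complete cell-killing and DMSO as no toxicity.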
TDP1 block: TDP1 (human) enzyme inhibition; recombinant TDP1, AlphaScreen DNA substrate cleavage; Potency, µM (titrated, usually from 130 µM), without a hit: at the top dose activity change, negative = inhibition, most hits filed as inhibitors; hit rate 0.28% among 350,000; further: potency means the concentration at half of the fitted maximal effect; on the % scale 0 is the no-effect control and ±100 the full control effect; nearly all actives have a fitted effect of over 40% in size
Target sequence (Q9NUW8 whole entry, looked up): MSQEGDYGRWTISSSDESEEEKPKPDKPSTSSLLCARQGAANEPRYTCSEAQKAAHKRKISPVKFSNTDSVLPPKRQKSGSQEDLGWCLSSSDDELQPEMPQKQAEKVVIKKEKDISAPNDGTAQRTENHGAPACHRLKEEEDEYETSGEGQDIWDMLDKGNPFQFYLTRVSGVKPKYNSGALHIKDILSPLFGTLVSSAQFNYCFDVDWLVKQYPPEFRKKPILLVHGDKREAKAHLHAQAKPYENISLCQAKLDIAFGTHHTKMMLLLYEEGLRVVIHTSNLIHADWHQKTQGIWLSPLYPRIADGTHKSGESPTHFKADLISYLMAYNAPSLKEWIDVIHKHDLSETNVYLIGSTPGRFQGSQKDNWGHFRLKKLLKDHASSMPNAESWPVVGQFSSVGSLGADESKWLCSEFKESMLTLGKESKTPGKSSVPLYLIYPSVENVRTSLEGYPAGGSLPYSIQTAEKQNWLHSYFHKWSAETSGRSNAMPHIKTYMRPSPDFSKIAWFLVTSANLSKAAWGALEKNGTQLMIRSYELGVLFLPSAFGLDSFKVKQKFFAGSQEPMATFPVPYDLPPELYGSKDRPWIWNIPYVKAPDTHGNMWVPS
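Here, a 5' biotin and 3' phosphotyrosine-FITC DNA oligonucleotide reports Tdp1 activity: intact substrate bridges AlphaScreen beads, while cleavage leaves a 3' phosphate and drops signal. All incubations at room temperature.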
TDP1 cell CPT: DT40-hTDP1 cell growth loss with CPT; AID 686979; chicken DT40 Tdp1-/-;hTDP1 cells + 20 nM CPT, ATP luminescence, 48 h; Potency, µM (series often up to 46.2 µM), for the others: at the highest dose activity change, negative = growth inhibition, usual class: inhibitors; hit rate 12% among 420,000; further: potency means the concentration at half of the fitted maximal effect; on the % scale 0 is the no-effect control and ±100 the full control effect; nearly all actives have a fitted effect of over 55% in size
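Chicken DT40 Tdp1-/- cells complemented with human TDP1, 400 cells/well, exposed to compounds plus 20 nM camptothecin for at least 48 h at 37 C; viability read as ATP content by CellTiter-Glo luminescence.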
IL-1B inflam inh: inhibitors of inflammasome signaling (IL-1 beta secretion). THP-1 LPS/ATP IL-1B secretion, AlphaLISA, 16 h; active compounds read low. activity change, % at 57.5 µM. AID 743279. hit rate 4.7% among 360,000; in the data active means activity change below about -50%; inconclusive means mostly about -30% to -49%; further: on the % scale 0 is the no-effect control and ±100 the full control effect
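Secreted IL-1B measured by AlphaLISA bead assay after 16 h compound exposure of THP-1 cells; compounds (final up to 57.5 uM) added 1 h before LPS (250 ng/mL) and ATP (1.25 mM) stimulation; lower signal means less secretion.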
Numbers without * were called inactive; ? = inconclusive; nt = no result given; [ ] = remark or other dose. Unless noted, the call rests on the fitted dose curve; in most records, active means well fitted curve in the direction sought with a large enough effect; inconclusive means small, poorly fitted or top-dose-only effect, or another doubt; inactive means no such curve, though single readings can be large; an effect the other way counts as inactive or inconclusive.

SMILES	DT40 TDP1 no CPT	TGFb inhibitor	HepG2 viability	TDP1 block	TDP1 cell CPT	IL-1B inflam inh
COc1ccc(-c2cccc(C3C4C=CCCC4(C)C(=O)N3Cc3ccccc3)c2)cc1 (configuration not stated)	nt	?	-23.0%	10.3%	nt	nt
CC1(C)C2CCC(CN=C(N)CSS(=O)(=O)O)C1C2 (configuration not stated)	?	-7.9%	-4.0%	nt	?	-57.5*
CSc1cccc(Nc2cc(C(=O)NCCCN(C)c3ccccc3)c3ccccc3n2)c1	13µM*	-23.9%	-19.9%	5.7%	14.6µM*	nt
Cc1cc(C)c2c(N)c(C(=O)NCc3ccco3)sc2n1	?	?	-8.3%	-0.2%	0.0%	-61.1*
C=CCC[C@@H](Cc1ccc(F)cc1)C(=O)OCCNC(=O)[C@@H](CC=C)CC(=O)N[C@H](CO)Cc1ccccc1	?	-10.1%	-7.3%	1.7%	20.6µM*	2.5
CCCNc1nc(Cl)nc(NC(C)(C)C)n1	-26.5%	8.3%	3.5%	-1.1%	1.4%	-9.6
COc1ccccc1CNc1nc(-c2ccccc2OC)nc2ccccc12	20.6µM*	nt	nt	nt	18.4µM*	nt
Cc1nnc(N2CCCC(C(=O)NCc3cccc(F)c3)C2)c2nn(-c3ccccc3)c(C)c12 (configuration not stated)	13µM*	-19.5%	-20.0%	3.6%	?	?
Cc1ccc(C(=O)NC2CCN(CC(=O)Nc3ccccc3Cl)CC2)cc1	-26.7%	-16.2%	-19.5%	nt	2.6%	-1.9
O=C(Cn1cc(S(=O)(=O)N2CCCC2)c(S(=O)(=O)N2CCCC2)c1)Nc1cccc(F)c1	0.1%	-8.9%	2.1%	3.2%	-1.7%	nt
O=C(CCN1CCC(c2ccccc2)C1)c1ccccc1 (configuration not stated)	3.66µM*	?	-2.6%	6.7%	3.66µM*	2.5
CCCCOc1ccc(/C=C/C(=O)N(CC)CC(=O)Nc2ccc3c(c2)OCCO3)cc1OC	-22.9%	?	-13.7%	4.1%	?	?
CC(C)(CO)Nc1nc(N2CCCC2)nc(N2CCCC2)n1	20.6µM*	0.5%	-23.0%	2.5%	?	14.5
C[C@H](CO)N1C[C@H](C)[C@@H](CN(C)S(=O)(=O)c2ccccc2)Oc2c(NC(=O)C3CCCCC3)cccc2C1=O	23.1µM*	8.2%	-5.0%	1.6%	?	12.5
CCn1c(=O)c(CCC(=O)NCCN2CCOCC2)c(C)c2c(C)nn(-c3ccccc3)c21	?	-6.6%	-17.3%	4.9%	20.6µM*	-15.2
Cc1cc(C)c(C(=O)COC(=O)c2cccc(S(=O)(=O)N3CCOCC3)c2)cc1C	?	17.3%	6.0%	nt	?	24.9
Nc1cc(-c2ccccc2)c[nH]c1=O	nt	nt	nt	3.1%	nt	nt
O=C(NCCc1nnc2n1CCN(Cc1c(F)cccc1F)CC2)c1ccc(F)cc1	-10.1%	nt	nt	nt	9.8%	nt
COc1ccc(-c2n[nH]c(C)c2-c2cnn(-c3ccccc3)c2)c(O)c1	5.6%	12.6µM*	-47.8%	16.1%[56.1 µM]	4.8%	-4.5
CCOc1ccc2oc(=O)cc(CN3CCN(C(=O)c4cccc(F)c4)CC3)c2c1	?	-5.0%	-0.3%	2.3%	?	nt
C[C@@H](NCCCn1ccc(NC(=O)OCc2ccccc2)nc1=O)c1cccc2ccccc12	16.4µM*	?	-36.1%	nt	?	?
COc1ccc(N(CC(=O)NCc2ccc(C)cc2)S(=O)(=O)c2ccccc2[N+](=O)[O-])c(OC)c1	23.1µM*	-3.9%	-11.4%	3.0%	?	?
